Dicer inh – blocks human Dicer maturation of pre-miR-21 | z-score at 25 µM | cat-ELCCA pre-miR-21 Dicer processing, chemiluminescence; hits give high values | hit rate 6% among 47,000 | AID 1347074; in the data active = z-score above about 3, passing the limit was not always enough;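 note: higher signal means more uncleaved substrate so more Dicer inhibition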
Target sequence (Q9UPY3 whole entry, looked up): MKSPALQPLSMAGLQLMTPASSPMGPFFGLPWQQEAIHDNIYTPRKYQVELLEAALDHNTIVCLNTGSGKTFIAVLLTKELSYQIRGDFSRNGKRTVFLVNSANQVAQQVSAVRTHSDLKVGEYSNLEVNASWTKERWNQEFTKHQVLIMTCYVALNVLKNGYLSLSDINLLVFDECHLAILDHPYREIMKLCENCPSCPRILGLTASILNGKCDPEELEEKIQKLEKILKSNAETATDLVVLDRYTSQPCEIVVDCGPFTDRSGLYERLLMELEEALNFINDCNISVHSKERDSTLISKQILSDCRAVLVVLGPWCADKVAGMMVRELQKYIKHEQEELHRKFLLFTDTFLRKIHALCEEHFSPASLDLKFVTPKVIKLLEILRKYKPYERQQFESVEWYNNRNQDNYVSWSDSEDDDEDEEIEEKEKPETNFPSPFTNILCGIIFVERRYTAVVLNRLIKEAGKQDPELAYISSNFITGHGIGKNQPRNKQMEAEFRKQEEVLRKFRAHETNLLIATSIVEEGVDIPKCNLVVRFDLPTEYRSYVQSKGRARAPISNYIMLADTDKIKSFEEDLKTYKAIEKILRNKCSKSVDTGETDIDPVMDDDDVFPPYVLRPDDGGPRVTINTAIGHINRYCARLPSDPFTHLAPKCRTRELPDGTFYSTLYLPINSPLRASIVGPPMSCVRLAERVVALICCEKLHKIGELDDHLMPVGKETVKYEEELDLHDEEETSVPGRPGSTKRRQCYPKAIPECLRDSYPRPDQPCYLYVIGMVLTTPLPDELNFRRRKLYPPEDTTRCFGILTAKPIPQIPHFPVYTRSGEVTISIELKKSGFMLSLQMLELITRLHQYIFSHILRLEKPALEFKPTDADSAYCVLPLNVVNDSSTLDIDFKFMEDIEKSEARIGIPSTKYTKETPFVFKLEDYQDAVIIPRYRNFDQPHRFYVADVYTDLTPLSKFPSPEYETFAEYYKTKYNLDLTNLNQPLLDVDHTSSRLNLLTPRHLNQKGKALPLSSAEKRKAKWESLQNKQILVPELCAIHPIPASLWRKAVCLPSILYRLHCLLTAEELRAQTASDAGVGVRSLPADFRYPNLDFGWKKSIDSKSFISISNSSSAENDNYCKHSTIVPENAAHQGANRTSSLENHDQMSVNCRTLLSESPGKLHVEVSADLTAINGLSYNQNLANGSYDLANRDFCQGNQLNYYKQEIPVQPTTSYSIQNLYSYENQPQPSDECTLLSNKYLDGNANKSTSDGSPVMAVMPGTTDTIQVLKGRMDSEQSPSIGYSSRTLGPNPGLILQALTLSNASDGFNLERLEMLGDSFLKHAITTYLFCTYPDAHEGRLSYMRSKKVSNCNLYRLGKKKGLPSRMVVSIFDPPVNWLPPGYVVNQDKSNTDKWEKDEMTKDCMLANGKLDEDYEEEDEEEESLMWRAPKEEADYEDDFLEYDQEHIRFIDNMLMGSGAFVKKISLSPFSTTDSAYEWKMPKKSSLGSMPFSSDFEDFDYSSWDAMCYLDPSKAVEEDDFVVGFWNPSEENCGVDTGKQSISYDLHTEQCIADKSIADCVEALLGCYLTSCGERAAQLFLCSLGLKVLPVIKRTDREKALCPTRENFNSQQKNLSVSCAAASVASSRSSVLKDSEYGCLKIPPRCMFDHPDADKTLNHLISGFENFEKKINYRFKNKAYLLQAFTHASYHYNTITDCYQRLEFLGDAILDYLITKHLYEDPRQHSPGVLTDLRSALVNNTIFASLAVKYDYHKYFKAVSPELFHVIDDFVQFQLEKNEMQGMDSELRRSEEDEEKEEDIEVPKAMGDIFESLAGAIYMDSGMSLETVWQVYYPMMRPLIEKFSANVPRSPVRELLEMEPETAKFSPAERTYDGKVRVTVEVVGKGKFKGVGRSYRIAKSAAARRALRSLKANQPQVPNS
A number is an active result. The entries come from a sample that favours hits as a whole.

How did Nc1ccc([N+](=O)[O-])cc1C(=O)NNC(=O)c1cccnc1Oc1ccccc1 do in these assays?
Dicer inh: inactive

What do the screens show for `Nc1ncnc2nc(N3CCOCC3)[nH]c12`?
Dicer inh: inactive

What do the screens show for `COC(=O)c1ccccc1NC(=S)N(N)CCO`?
Dicer inh: inactive

Results for CCOC(=O)c1ccc(Oc2nc(N(C)C)nc(N(C)C)n2)cc1 ?
Dicer inh: inactive

How did Cc1ccc(-c2cc(-c3ccccc3)c(C#N)c(N)n2)cc1 do in these assays?
Dicer inh: inactive

Results for CN(C)c1ccc(C2N[C@@H](C(=O)O)C(C)(C)S2)cc1 (stereo partly drawn) ?
Dicer inh: inactive

How did CC1CCC(N2CCN(C(=O)c3ccco3)CC2)CC1 (stereo not drawn) do in these assays?
Dicer inh: inactive

Results for CCOC(=O)C1=C(C)NC2=C(C(=O)CC(C)(C)C2)C1c1ccc(CC)cc1 (stereo not drawn) ?
Dicer inh: inactive

Results for Cc1ccnc(Nc2nc(-c3ccc(F)cc3)cs2)c1 ?
Dicer inh: inactive

What do the screens show for `COc1ccc(-c2cn3c4ccccc4nc3n2CCCN2CCOCC2)cc1`?
Dicer inh: 3.6

How did CCc1cc2c(=O)c(-c3nc(C)cs3)c(C)oc2cc1O do in these assays?
Dicer inh: inactive

What do the screens show for `C=CCN1C(=O)C2(/C(=C(/O)c3ccc(OCC)cc3)C(=O)C(=O)N2CCOC)c2ccccc21` (stereo not drawn)?
Dicer inh: inactive

What do the screens show for `C=CCn1c(SCC(=O)c2ccccc2)nc2sc3c(c2c1=O)CCC(C)C3` (stereo not drawn)?
Dicer inh: inactive

What do the screens show for `COc1cc(C(=O)c2cc(Cl)ccc2N)ccc1O`?
Dicer inh: 3.8

What do the screens show for `O=C(CCc1ccncc1)NNC(=O)N1Cc2ccccc2Oc2ccc(Cl)cc21`?
Dicer inh: 3.1

Results for COc1ccc2nc(C)cc(Nc3ccccc3OC)c2c1 ?
Dicer inh: 3.3

How did CC12N=NCC1C(=O)N(c1ccc(Cl)cc1)C2=O (stereo not drawn) do in these assays?
Dicer inh: 3

How did O=C(NNc1cc(Cl)ccc1Cl)c1sccc1Cl do in these assays?
Dicer inh: 5.17

Results for CCCCCOC(=O)C1=C(C)NC2=C(C(=O)CCC2)C1c1ccc(OC)c(OC)c1 (stereo not drawn) ?
Dicer inh: inactive

What do the screens show for `COc1cc(CNCCSc2nnnn2C)ccc1OCc1ccc(F)cc1Cl`?
Dicer inh: inactive

Results for COc1ccc(-c2c(C)nc3ccc(Cl)cc3c2-c2ccccc2)cc1OC ?
Dicer inh: inactive

Results for CCOC(=O)C1=C(C)NC(=O)N(C(C)=O)C1c1ccccc1 (stereo not drawn) ?
Dicer inh: inactive

What do the screens show for `O=c1c(-c2ccc3c(c2)OCCO3)coc2cc(O)ccc12`?
Dicer inh: inactive

How did O=C(Cn1cc(C(=O)c2cccs2)c2ccccc21)NC1CCCC1 do in these assays?
Dicer inh: inactive

How did CC(C)=NOC(=O)Nc1ccc(C(F)(F)F)cc1 do in these assays?
Dicer inh: inactive

What do the screens show for `CCC(=O)Nc1sc2c(c1C(=O)Nc1ccc(Cl)cc1)CCC2`?
Dicer inh: inactive

How did COCCCN1C(=O)C(=O)/C(=C(\O)c2ccccc2)C12C(=O)N(C)c1ccccc12 (stereo not drawn) do in these assays?
Dicer inh: 3.9

How did CCOC(=O)C(NCCOC)(NC(=O)c1ccccc1Cl)C(F)(F)F (stereo not drawn) do in these assays?
Dicer inh: 4.6

Results for O=S(=O)(NC1CCN(Cc2ccccc2)CC1)c1cc(Cl)c(Cl)cc1Cl ?
Dicer inh: inactive

How did CC1=C(C)CC2C(=O)N(c3ccc(I)cc3)C(=O)C2C1 (stereo not drawn) do in these assays?
Dicer inh: inactive

Results for Clc1ccc(SCc2ccc(-c3csnn3)cc2)cc1 ?
Dicer inh: inactive

How did COCCNC(=O)c1cc2sc3ccccc3c2s1 do in these assays?
Dicer inh: 3.85

What do the screens show for `COC(=O)c1noc(-c2ccc(F)cc2)n1`?
Dicer inh: inactive

Results for O=C1CC(NC2CCN(c3ccc(Cl)nn3)CC2)C(=O)N1c1ccc(F)cc1 (stereo not drawn) ?
Dicer inh: inactive

What do the screens show for `O=C(Cn1cnc2sc(-c3ccccc3)cc2c1=O)c1ccccc1`?
Dicer inh: inactive

What do the screens show for `CC1=C(C(=O)OCC(C)C)C(c2ccc(F)cc2)C2=C(CC(c3ccccc3)CC2=O)N1` (stereo not drawn)?
Dicer inh: inactive

Results for CC1=C(C(=O)OC(C)C)C(c2ccccc2OCc2ccccc2)C2=C(CCCC2=O)N1 (stereo not drawn) ?
Dicer inh: inactive

What do the screens show for `COc1ccc(NC(=O)N2c3ccccc3Sc3ccccc32)c(OC)c1`?
Dicer inh: inactive

Results for CCCCOc1ccc(S(=O)(=O)n2cnc(C)c2)cc1 ?
Dicer inh: inactive

Results for O=C1/C(=C/c2ccco2)COC/C1=C\c1ccco1 ?
Dicer inh: inactive

How did CC1CCN(c2nc3ccccc3nc2SCC(=O)N2CCN(C3CCCC3)CC2)CC1 do in these assays?
Dicer inh: inactive

Results for COC(=O)/C=C1\S/C(=N\c2ccccn2)N(c2cccc(C(F)(F)F)c2)C1=O ?
Dicer inh: inactive
